Data from PubChem BioAssay.
Results filed as inconclusive are left out. The source made the active and inactive calls.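 Rule for the calls, unless noted: active = percent response above a set limit, the screen-wide mean plus 3 SD (cut at about 130% in these data); inactive = the rest.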

How the values were obtained:
[1] = yeast TOR pathway RPL19A-GFP modulators, primary screen, cell-based, S. cerevisiae, multiplex flow cytometry (AID 1862; in the data active = percent of DMSO control GFP below about 86%;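 note: lower values mimic rapamycin by blocking the RPL19A rise seen in DMSO cells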); conditions: S. cerevisiae RPL19A-GFP strain, flow cytometry fluorescence, 3 h; at 10 µM; stronger effect = lower value
[2] = modulators of MEP2-GFP levels in yeast, primary screen, S. cerevisiae, multiplex flow cytometry (AID 1867;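 active = GFP response, as percent of the DMSO control, above the screen-wide mean plus 3 SD, about 139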;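 note: median GFP channel fluorescence of barcode-gated MEP2-GFP cells measured by flow cytometry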); conditions: S. cerevisiae MEP2-GFP strain, 3 h, at 10 µM, stronger effect = higher value, 100% means same as DMSO wells
[3] = modulators of CIT2-GFP expression in yeast, primary screen, S. cerevisiae, GFP fusion, multiplex flow cytometry (AID 1870); conditions: 3 h, at 10 µM, stronger effect = higher value;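 note: barcoded CIT2-GFP strain pooled with four other GFP strains with rapamycin as positive control; median GFP fluorescence per well over plate mean of DMSO wells so 100% = DMSO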
[4] = modulators of LAP4-GFP expression in yeast, primary screen, S. cerevisiae, multiplex flow cytometry (AID 1873;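 active = GFP signal, as percent of the solvent control, above the screen mean plus 3 SD, about 149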); conditions: 3 h, at 10 µM, stronger effect = higher value
[5] = modulators of AGP1-GFP expression in yeast TOR pathway, primary screen, cell-based, multiplex flow cytometry, S. cerevisiae (AID 1887;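 active = GFP signal above the screen-wide mean plus 3 SD, that is over about 124.5% of the solvent control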;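 note: AGP1-GFP fusion strain of S. cerevisiae within a five-strain barcoded multiplex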); conditions: 3 h, at 10 µM, stronger effect = higher value
[6] = inhibitors of CD8+ T cell-vesicle binding, pilot screen, LFA-1/ICAM-1 modulator project, MLPCN validation set, flow cytometry (AID 2523;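 active = response below a set limit, under 55% cells CD8-positive and vesicle-bound, and CD8 cells' 90th-percentile brightness under 279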;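 for vesicle binding response: mean PE anti-B7-1 fluorescence of CD8+ cells relative to row control; 100% = QL9-loaded vesicles with DMSO vehicle in the same plate row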); conditions: 2C mouse CD8+ T cells, at 7 µM, stronger effect = lower value; double positive events: measured here: CD8+/vesicle+ event percentage
[7] = biological target: Integrin beta-1 (Homo sapiens) + Integrin alpha-4 (Homo sapiens) (UniProt P13612+P05556); assay: inhibition of HUTS-21 binding to VLA-4, pilot screen, VLA-4 allosteric modulator project, U937 cells, HUTS-21 mAb, flow cytometry, validation set (AID 2674;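 active = inhibition above 50%, about 3 SD of the validation set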;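 note: antibody binding induced by the VLA-4 ligand LDV present at three times its Kd; 0% = LDV ligand with antibody and no compound and 100% = antibody without LDV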); conditions: HUTS-21 LIBS mAb binding, at 6.7 µM, stronger effect = higher value, binding induced by LDV ligand
Integrin beta-1 (Homo sapiens) + Integrin alpha-4 (Homo sapiens), sequence (P05556 whole entry, looked up): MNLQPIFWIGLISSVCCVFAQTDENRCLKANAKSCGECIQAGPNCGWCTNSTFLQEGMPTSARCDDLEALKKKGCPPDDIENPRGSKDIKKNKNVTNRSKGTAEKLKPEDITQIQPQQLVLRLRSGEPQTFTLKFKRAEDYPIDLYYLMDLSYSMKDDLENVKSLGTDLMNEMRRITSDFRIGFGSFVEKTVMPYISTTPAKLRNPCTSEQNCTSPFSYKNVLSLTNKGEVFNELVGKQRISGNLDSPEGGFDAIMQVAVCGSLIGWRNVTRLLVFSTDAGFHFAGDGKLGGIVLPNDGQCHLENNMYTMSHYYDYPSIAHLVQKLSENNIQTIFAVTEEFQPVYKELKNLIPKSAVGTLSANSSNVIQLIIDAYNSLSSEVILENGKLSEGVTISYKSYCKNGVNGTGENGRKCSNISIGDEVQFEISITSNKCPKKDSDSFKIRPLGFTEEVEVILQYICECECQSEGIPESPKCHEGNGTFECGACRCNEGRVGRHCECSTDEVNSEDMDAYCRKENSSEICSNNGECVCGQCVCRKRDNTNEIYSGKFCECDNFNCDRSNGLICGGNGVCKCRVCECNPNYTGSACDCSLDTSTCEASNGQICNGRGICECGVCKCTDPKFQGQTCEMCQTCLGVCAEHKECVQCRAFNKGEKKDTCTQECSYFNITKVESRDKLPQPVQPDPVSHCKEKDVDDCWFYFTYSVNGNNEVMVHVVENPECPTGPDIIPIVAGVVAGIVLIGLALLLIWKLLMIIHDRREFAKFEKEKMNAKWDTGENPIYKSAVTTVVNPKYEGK
Integrin beta-1 (Homo sapiens) + Integrin alpha-4 (Homo sapiens), sequence (P13612 whole entry, looked up): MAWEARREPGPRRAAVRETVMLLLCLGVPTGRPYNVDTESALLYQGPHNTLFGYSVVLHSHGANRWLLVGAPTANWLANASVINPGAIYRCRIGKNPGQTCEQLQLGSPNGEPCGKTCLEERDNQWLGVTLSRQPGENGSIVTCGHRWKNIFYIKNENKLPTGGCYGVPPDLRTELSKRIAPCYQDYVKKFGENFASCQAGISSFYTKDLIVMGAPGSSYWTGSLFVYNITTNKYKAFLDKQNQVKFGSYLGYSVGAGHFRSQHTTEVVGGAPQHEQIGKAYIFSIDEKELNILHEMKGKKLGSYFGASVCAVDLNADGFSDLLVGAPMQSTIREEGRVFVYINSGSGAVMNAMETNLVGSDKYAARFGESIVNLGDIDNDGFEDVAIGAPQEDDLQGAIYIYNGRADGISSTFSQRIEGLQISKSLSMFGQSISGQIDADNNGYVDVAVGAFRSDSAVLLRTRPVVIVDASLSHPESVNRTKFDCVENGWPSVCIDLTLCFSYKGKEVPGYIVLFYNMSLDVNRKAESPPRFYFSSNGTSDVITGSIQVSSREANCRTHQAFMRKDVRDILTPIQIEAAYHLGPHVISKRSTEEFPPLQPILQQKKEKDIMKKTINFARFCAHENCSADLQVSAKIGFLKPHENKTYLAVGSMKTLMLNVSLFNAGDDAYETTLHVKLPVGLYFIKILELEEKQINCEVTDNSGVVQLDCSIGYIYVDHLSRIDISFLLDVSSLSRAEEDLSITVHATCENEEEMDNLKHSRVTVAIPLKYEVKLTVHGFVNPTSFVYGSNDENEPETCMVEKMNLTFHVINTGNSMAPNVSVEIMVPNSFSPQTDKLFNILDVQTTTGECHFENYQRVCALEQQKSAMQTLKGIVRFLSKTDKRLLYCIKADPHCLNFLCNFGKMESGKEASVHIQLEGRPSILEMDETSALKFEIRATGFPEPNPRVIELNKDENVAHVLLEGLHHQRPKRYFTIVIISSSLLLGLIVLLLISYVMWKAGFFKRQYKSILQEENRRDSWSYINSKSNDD

[8] = superoxide lowering in aged yeast cells, pilot screen, validation compound set (AID 2706;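 active = superoxide response below 65% of plate, a cut near 3 SD across the whole screen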;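 note: yeast exposed to compound for one week at 30 degrees C before staining; 100% = mean of all compound wells on the same plate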); conditions: S. cerevisiae aging, superoxide DHE fluorescence; at 10 µM; stronger effect = lower value
[9] = biological target: Beta-adrenergic receptor kinase 1 (Homo sapiens) (UniProt P25098); assay: GRK2 binders displacing RNA aptamer, biochemical, validation, human GRK2, bead flow cytometry (AID 488806;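 active = aptamer binding inhibition above 30%, about 3 SD of noise from non-fluorescent compounds; inactive = inhibition at or below 30%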); conditions: bead-bound GRK2, FAM-aptamer displacement, at 10 µM, stronger effect = higher value
Beta-adrenergic receptor kinase 1 (Homo sapiens), sequence (P25098 whole entry, looked up): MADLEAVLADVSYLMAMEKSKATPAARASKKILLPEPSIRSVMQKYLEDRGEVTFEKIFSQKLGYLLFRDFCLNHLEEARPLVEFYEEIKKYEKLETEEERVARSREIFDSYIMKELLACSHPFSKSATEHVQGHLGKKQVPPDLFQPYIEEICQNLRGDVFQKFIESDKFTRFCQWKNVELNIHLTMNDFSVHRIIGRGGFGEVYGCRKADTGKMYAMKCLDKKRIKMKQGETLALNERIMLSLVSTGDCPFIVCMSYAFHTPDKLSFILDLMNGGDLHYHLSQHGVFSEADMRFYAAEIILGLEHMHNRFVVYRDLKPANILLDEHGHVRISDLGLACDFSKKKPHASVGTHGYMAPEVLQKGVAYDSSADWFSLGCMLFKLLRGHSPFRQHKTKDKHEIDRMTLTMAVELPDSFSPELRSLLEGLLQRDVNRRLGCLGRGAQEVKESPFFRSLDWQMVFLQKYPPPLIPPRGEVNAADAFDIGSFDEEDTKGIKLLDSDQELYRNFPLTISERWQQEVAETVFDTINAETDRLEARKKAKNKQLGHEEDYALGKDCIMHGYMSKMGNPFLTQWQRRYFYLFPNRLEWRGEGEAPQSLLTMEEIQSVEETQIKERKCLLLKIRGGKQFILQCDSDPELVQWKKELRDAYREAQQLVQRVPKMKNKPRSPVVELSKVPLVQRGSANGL

[10] = biological target: Beta-2 adrenergic receptor (Homo sapiens) (UniProt P07550); assay: beta2AR agonists driving receptor internalization, pilot screen, cell-based, FAP fluorogen, flow cytometry, validation set (AID 504459;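 active = percent response above 42, roughly 3 SD of non-fluorescent test compounds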;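 note: agonist-driven loss of surface beta2AR via internalization measured by FAP dye flow cytometry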); conditions: Am2.2-beta2AR cells, FAP surface receptor flow cytometry; at 10 µM; stronger effect = higher value
Beta-2 adrenergic receptor (Homo sapiens), sequence (P07550 whole entry, looked up): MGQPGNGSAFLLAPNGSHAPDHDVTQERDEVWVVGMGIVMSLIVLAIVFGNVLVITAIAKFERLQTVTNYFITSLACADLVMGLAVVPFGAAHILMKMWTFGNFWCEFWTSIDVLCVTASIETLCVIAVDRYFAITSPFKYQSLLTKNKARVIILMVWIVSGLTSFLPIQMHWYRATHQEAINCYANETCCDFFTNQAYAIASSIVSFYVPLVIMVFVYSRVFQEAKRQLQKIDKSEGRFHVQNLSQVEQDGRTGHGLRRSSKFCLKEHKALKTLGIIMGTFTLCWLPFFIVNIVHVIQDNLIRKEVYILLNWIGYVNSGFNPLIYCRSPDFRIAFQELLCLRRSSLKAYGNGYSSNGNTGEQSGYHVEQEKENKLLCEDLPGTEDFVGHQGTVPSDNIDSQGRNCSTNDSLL

[11] = biological target: AP-2 complex subunit beta (Homo sapiens) (UniProt P63010); assay: inhibitors of arrestin peptide binding to AP2, pilot screen, biochemical, validation set, GST-AP2 beads, flow cytometry (AID 504541;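 active = inhibition above 54%, about 3 SD of non-fluorescent compounds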;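 note: AP2 carries R879A mutation and is captured from E. coli lysate; bead-bound FITC arrestin peptide fluorescence measuring arrestin peptide binding to AP2; 0% = DMSO wells and 100% = excess unlabeled arrestin peptide control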); conditions: FITC arrestin peptide, at 10 µM, stronger effect = higher value, AP2 beta2 appendage fragment, R879A mutant
AP-2 complex subunit beta (Homo sapiens), sequence (P63010 whole entry, looked up, the tested form may be a part, one chain of several): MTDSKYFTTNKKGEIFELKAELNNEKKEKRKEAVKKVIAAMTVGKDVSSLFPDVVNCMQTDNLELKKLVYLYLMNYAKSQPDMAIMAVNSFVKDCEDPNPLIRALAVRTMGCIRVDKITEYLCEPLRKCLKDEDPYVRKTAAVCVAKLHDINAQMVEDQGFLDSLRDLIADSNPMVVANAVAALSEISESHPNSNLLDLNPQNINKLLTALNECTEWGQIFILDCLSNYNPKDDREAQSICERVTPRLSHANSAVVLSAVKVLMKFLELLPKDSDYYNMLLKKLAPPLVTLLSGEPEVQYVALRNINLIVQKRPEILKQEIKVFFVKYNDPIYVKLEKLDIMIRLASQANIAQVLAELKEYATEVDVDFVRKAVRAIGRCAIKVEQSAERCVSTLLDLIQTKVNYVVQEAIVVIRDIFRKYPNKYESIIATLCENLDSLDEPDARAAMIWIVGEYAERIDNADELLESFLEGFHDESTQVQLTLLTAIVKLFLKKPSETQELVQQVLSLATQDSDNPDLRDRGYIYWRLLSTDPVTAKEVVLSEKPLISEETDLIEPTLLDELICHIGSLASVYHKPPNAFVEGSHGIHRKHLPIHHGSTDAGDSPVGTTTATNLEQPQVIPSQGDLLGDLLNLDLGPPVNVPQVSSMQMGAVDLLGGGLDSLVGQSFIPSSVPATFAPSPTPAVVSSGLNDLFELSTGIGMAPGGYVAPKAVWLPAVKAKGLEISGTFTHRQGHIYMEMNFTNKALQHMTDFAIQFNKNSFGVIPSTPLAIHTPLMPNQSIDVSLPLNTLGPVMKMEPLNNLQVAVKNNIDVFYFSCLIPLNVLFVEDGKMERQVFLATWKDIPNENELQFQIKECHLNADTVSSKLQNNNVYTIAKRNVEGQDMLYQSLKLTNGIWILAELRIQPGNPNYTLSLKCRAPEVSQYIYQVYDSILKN

[12] = yeast V-ATPase proton transport modulators, S. cerevisiae, pHLuorin, HTS validation (AID 504600; in the data active = response above about 15%;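 note: plate controls were DMSO for no effect and reference compound for full effect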); conditions: S. cerevisiae pHLuorin cytosolic pH, at 10 µM, stronger effect = higher value
[13] = system: anti-desmoglein-3 scFv antibody binding to human DSG3; assay: inhibitors of anti-DSG3 scFv binding to DSG3, pilot screen, biochemical, validation compound set, bead-based, flow cytometry (AID 588368;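 active = binding below the plate cutoff, the plate median minus 3 SD, with a reading above zero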;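 note: signal is the median channel fluorescence of bead-bound GFP antibody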); conditions: Protein G beads, DSG3-Fc, scFv-GFP binding, at 10 µM, stronger effect = lower value
[14] = inhibitors of fungal efflux pumps CDR1, CDR2, MDR1, pilot screen, validation compound set, multiplex, phenotypic (AID 588506;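 active = efflux inhibition above 0.42, the validation set average plus 4 SD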;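 note: Nile Red retained in cells so higher fluorescence means more efflux inhibition; 0 = negative control wells and 1 = enniatin B 25 µM full block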); conditions: S. cerevisiae pump-expressing triplex, Nile Red efflux flow cytometry; at 10 µM; stronger effect = higher value; the pumps come from Candida albicans
[15] = biological target: ATP-binding cassette sub-family B member 6 (Homo sapiens) (UniProt Q9NP58); assay: ABCB6 transporter inhibitors, pilot screen, K562-ABCB6 cells, flow cytometry, validation set (AID 588550;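 active = inhibition above the screen-wide mean plus 3 SD, about 51%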;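 note: 0% = DMSO wells and 100% = benzethonium chloride 70 µM positive control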); conditions: K562-ABCB6 porphyrin accumulation, 1 h, at 10 µM, stronger effect = higher value
ATP-binding cassette sub-family B member 6 (Homo sapiens), sequence (Q9NP58 whole entry, looked up): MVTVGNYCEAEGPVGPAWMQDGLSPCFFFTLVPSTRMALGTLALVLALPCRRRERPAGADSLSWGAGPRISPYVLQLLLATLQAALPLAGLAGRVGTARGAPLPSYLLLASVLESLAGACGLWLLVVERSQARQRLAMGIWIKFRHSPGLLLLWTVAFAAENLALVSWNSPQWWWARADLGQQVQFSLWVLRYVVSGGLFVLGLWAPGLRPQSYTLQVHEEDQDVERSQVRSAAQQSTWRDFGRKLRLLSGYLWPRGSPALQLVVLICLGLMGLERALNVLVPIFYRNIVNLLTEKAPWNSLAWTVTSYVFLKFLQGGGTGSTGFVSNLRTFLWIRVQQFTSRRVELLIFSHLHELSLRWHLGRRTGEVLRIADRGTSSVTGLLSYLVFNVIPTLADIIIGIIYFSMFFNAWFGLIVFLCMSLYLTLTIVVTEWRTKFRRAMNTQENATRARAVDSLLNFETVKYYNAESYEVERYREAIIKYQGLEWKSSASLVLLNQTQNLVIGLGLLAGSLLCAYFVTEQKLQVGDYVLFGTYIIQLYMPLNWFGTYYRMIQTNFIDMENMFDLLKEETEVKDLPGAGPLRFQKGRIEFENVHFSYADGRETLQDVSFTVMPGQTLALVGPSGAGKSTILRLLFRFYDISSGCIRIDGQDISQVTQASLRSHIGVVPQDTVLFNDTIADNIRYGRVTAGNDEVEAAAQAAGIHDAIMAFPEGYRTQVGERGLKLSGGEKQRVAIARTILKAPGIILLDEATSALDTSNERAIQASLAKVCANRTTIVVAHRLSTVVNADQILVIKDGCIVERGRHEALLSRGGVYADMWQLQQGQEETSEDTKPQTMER

[16] = promoters of myeloid differentiation in arrested cells, primary screen, cell-based, GFP/MAC1 double positive, flow cytometry, validation set (AID 588685;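 active = differentiation response of at least 50%, scaled between solvent and reference control, from cells with both markers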;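 note: compound exposure lasts four days before antibody staining and flow analysis; 0% = DMSO wells and 100% = 5 µM fulvestrant positive control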); conditions: ER-HoxA9 marrow cells, stronger effect = higher value, normalized: vehicle 0, fulvestrant 100

Structure (SMILES)	percent of DMSO control GFP [1]	GFP response vs DMSO [2]	percent response of DMSO control [3]	GFP response vs DMSO [4]	GFP response, % of DMSO [5]	double positive events [6] [%]	vesicle binding response [6]	inhibition [7]	superoxide response (% of plate) [8]	aptamer binding inhibition [9]	response [10]	inhibition [11]	response [12]	binding (% of control) [13]	efflux inhibition (fraction of control) [14]	inhibition [15]	differentiation response [16]
O=C(CC(NC(=O)OCc1ccccc1)C(=O)O)OCc1ccccc1 (stereo not given)	106% (inactive)	99.3% (inactive)	107% (inactive)	98% (inactive)	99.5% (inactive)	63.2	160% (inactive)	18.2% (inactive)	94.6% (inactive)	4% (inactive)	-5.78% (inactive)	-5.06% (inactive)	-3.27% (inactive)	97.1% (inactive)	-0.07 (inactive)	22% (inactive)	-2.69% (inactive)
CCN(CCCc1ccccc1)CCCc1ccccc1	100% (inactive)	103% (inactive)	102% (inactive)	106% (inactive)	118% (inactive)	63.1	202% (inactive)	27.8% (inactive)	118% (inactive)	0% (inactive)	-9.83% (inactive)	34.3% (inactive)	-9.09% (inactive)	103% (inactive)	0.04 (inactive)	3% (inactive)	-9.91% (inactive)
COc1ccc(NC2=C(Cl)C(=O)N(c3ccccc3)C2=O)c(OC)c1	105% (inactive)	110% (inactive)	107% (inactive)	106% (inactive)	109% (inactive)	60.1	159% (inactive)	-1.09% (inactive)	94.5% (inactive)	1% (inactive)	1.18% (inactive)	0.15% (inactive)	1.06% (inactive)	97% (inactive)	-0.25 (inactive)	-3% (inactive)	-4.57% (inactive)
NC(=O)N1c2ccccc2CC(=O)c2ccccc21	103% (inactive)	102% (inactive)	102% (inactive)	92.6% (inactive)	102% (inactive)	64.1	200% (inactive)	6.95% (inactive)	106% (inactive)	2% (inactive)	0.79% (inactive)	-3.95% (inactive)	-2.65% (inactive)	97.3% (inactive)	-0.14 (inactive)	2% (inactive)	-6.03% (inactive)
COc1ccc(C(Cl)=C(c2ccc(OC)cc2)c2ccc(OC)cc2)cc1	102% (inactive)	109% (inactive)	91.9% (inactive)	90.7% (inactive)	98% (inactive)	62.9	934% (inactive)	-8.75% (inactive)	95.2% (inactive)	4% (inactive)	1.32% (inactive)	18.5% (inactive)	-2.47% (inactive)	95.8% (inactive)	0.18 (inactive)	7% (inactive)	6.11% (inactive)
COc1cc(CNCc2ccc(OC)c(OC)c2OC)cc(OC)c1	105% (inactive)	110% (inactive)	105% (inactive)	104% (inactive)	112% (inactive)	60.7	178% (inactive)	33.8% (inactive)	106% (inactive)	2% (inactive)	-16% (inactive)	64.9% (active)	22.7% (active)	102% (inactive)	0 (inactive)	1% (inactive)	-11.9% (inactive)
CC1(C)Oc2ccc(C#N)cc2[C@@H](N2CCCC2=O)[C@@H]1O	97.9% (inactive)	115% (inactive)	116% (inactive)	78.7% (inactive)	99.1% (inactive)	63	180% (inactive)	2.58% (inactive)	93% (inactive)	-1% (inactive)	-6.3% (inactive)	1.01% (inactive)	0.27% (inactive)	100% (inactive)	-0.09 (inactive)	6% (inactive)	0% (inactive)
Fc1ccc(-c2cc(-c3ccccc3)nc(-n3cccn3)n2)cc1	96.5% (inactive)	106% (inactive)	99.3% (inactive)	97.2% (inactive)	75.4% (inactive)	57.7	11.1% (inactive)	6.85% (inactive)	92% (inactive)	4% (inactive)	8.42% (inactive)	34.7% (inactive)	0.43% (inactive)	102% (inactive)	0.3 (inactive)	2% (inactive)	20.9% (inactive)
c1cc(-c2ccncc2)ccn1	99.7% (inactive)	95.2% (inactive)	106% (inactive)	108% (inactive)	105% (inactive)	58.3	239% (inactive)	0.94% (inactive)	117% (inactive)	4% (inactive)	8.34% (inactive)	23.8% (inactive)	-5.09% (inactive)	101% (inactive)	-0.28 (inactive)	4% (inactive)	79.2% (active)
CCC(C)NCCOc1ccc(C(C)(C)c2ccccc2)cc1 (stereo not given)	107% (inactive)	99.3% (inactive)	104% (inactive)	94% (inactive)	103% (inactive)	61.9	181% (inactive)	-5.64% (inactive)	97.5% (inactive)	-5% (inactive)	17.1% (inactive)	-12.2% (inactive)	-2.14% (inactive)	106% (inactive)	-0.01 (inactive)	-5% (inactive)	9.04% (inactive)
